The panel holds about 83,000 compounds, 20% with a hit somewhere; the sample as a whole holds those more often.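 Percent growth is the endpoint: 0 to 100 indicates growth inhibition (40 means 60% inhibition), 0 means no net growth, and negative values indicate cell death.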 Values without a mark were called inactive. The source made the active and inactive calls. How the source made its calls: active means growth percent below 10; inactive means the rest.
system: HL-60(TB) leukemia; test: NCI-60 one-dose screen, 48 h (100 = growth as untreated, 0 = no growth, -100 = all killed); details: 10 µM unless noted

SMILES | growth
CCOC(=O)c1ccccc1-c1c2ccc(=[N+](C)C)cc-2oc2cc(N(C)C)ccc12 | -14.3% (active)
CN(C)CCN1C(=O)c2cccc3c(N)ccc(c23)C1=O | -6.78% (active)
C=CC(=O)N[C@@H](/C=C/C(=O)OCC)Cc1ccc(-c2cc(Cl)cc(Cl)c2)cc1 | -27.4% (active)
O=CC(OC(=O)c1ccccc1)C(OC(=O)c1ccccc1)C(COC(c1ccccc1)(c1ccccc1)c1ccccc1)OC(=O)c1ccccc1 (centres undefined) | -12.3% (active)
COc1cc(-c2nc3cc(Cl)c(Cl)cc3[nH]2)ccc1OCC(=O)N=Nc1c(O)[nH]c2ccccc12 | -51.5% (active)
Cc1cc(-c2noc(C(F)(F)F)n2)ccc1N1CCN(c2cc(C(=O)N(C)C)no2)CC1 | 49.7%
NC(=S)NN=C1CCCC1 | 95.1%
Cc1ccc(Cc2cnc(NC(=O)c3cc(C)oc3C)s2)cc1 | 79.1%
COC(=O)[C@]12CC[C@@H](C)[C@H](C)[C@@H]1C1=CC[C@@H]3[C@@]4(C)C(C=O)=C[C@@](C)(COS(C)(=O)=O)C4=CC[C@@]3(C)[C@]1(C)CC2 | -34.8% (active)
CCOc1ccc(/C=N\N=C\c2ccc(OCC)cc2)cc1 | 76.6%
Cn1c(=O)c2[nH]c(=S)n(Cc3ccccc3)c2n(C)c1=O | 101%
NC(N)=NC(N)=NCCCc1ccco1 | 83.1%
COc1cc(-c2nc(C(=O)Nc3ccc(C)cc3)nn2-c2ccc(F)c(F)c2)cc(OC)c1OC | 100%
COc1ccc(/C=C\c2cc(OC)c(OC)c(OC)c2)cc1OCC(=O)Nc1nc2ccccc2s1 | 18.7%

Source: PubChem BioAssay (NCI)
